High-throughput results as filed in PubChem.
AID inh = activation induced cytidine deaminase inhibition. AID 1347428. Q9GZX7. Potency, µM (series often up to 115 µM), hits mostly inhibitors. AID deamination FRET fluorescence, UDG-coupled, 4 h. actives 0.32% (n = 91,000); further: nearly all actives have a fitted effect of over 25% in size
Target sequence (Q9GZX7 whole entry, looked up): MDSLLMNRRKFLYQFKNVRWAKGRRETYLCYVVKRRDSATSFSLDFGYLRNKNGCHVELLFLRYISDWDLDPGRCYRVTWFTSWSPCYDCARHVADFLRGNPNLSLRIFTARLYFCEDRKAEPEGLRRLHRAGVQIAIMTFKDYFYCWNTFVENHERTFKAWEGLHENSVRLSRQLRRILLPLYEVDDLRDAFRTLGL
UDG counterscr = UDG inhibition counter-screen | FRET deamination/UDG coupled assay, UDG read, 4 h | Potency, µM (highest dose often 115 µM), for inactives: at the top dose activity change, negative = inhibition, hits mostly inhibitors | actives 0.14% (n = 91,000); further: nearly all actives have a fitted effect of over 65% in size
* hit, by the source's call; i = inactive; ? = inconclusive; ! = not confirmed by another sample; [ ] = remark or other dose. Rows were chosen to be rich in hits. Some 0.47% of all compounds tested hit in one or more screens of this group. The call rests on the fitted dose curve; in most records, active means well fitted curve in the direction sought with a large enough effect; inconclusive means small, poorly fitted or top-dose-only effect, or another doubt; inactive means no such curve, though single readings can be large; an effect the other way counts as inactive or inconclusive. On the % scale 0 is the no-effect control and ±100 the full control effect; potency means the concentration at half of the fitted maximal effect.

SMILES	AID inh	UDG counterscr
Cc1ccccc1C(=O)NC1(C(F)(F)F)N=C(c2ccccc2)N(Cc2ccco2)C1=O (stereo unspecified)	i	10%
Cc1nc(-c2ccc(F)cc2)sc1CCNC(=O)c1cccs1	?	79µM*
CCOC(=O)c1sc(Nc2cc(C)ccc2C)nc1C(F)(F)F	i	3%
Cc1cccc(N2CCN(C(=O)c3cc4ccc5cccnc5c4[nH]3)CC2C)c1 (stereo unspecified)	35µM*	?
CCn1cc(S(=O)(=O)c2ccc(OC)cc2)c(=O)c2cc(F)c(N3CCC(C)CC3)cc21	18µM*	-26%
CCc1ccc(NC(=O)c2sc3ncnc(N(C)C4CCCCC4)c3c2C)cc1	i	79µM*
CC(C)N(CCNC(=O)C(c1ccccc1)c1ccccc1)C(C)C	i	-1%
COC1=C(OC)C(=O)c2ccccc2C1=O	45µM*	-17%
COc1ccc(CCN2CCC(CNC(=O)c3cnn(-c4cccc(Cl)c4)c3C3CCN(C(=O)OC(C)(C)C)CC3)CC2)cc1	35µM*	-17%
O=C(/C=C/c1ccco1)c1ccccc1	i	-1%
Cc1ccc(NC(=O)C2=C(c3ccccc3)NC(=S)NC2c2ccc(C(C)C)cc2)cc1 (stereo unspecified)	i	-13%
CCNC(=O)NC(=O)COC(=O)c1cc(-c2ccco2)nc2ccccc12	i	-4%
O=C(c1ccc2c(Cl)c3c(nc2c1)CCCC3)N1CCN(c2cccc(C(F)(F)F)c2)CC1	i	1%
CCOc1ccc(-n2c(SCc3nc(-c4ccc(OC)cc4)no3)nnc2-c2ccncc2)cc1	?	79µM*
Cc1cccc(N2CCN(C(=O)c3cc4c(=O)n(C)c5ccccc5c4s3)CC2C)c1 (stereo unspecified)	i	-10%
Cc1ccc2nc(-c3ccco3)cc(C(=O)O)c2c1	i	10%
c1cncc(-c2nc(Sc3ccc4c(c3)OCCCO4)c3ccccc3n2)c1	i	10%
Cn1c(=O)c2c(-c3ccc(Br)cc3)n(CCc3ccccc3)cc2n(C)c1=O	40µM*	0%
COCC(=O)N1CCN(c2oc(-c3ccc(C)cc3)nc2S(=O)(=O)c2ccc(F)cc2)CC1	i	-7%
Cc1ccc(C)c(N2CCN(C(=O)c3cn(CC(C)C)c(=O)c4c3c3ccccc3n4C)CC2)c1	28µM*	?
C=Cc1ccc(CSc2nc(-c3ccccc3C)nc3c2Cc2c(CO)cnc(C)c2O3)cc1	45µM*	-8%
CCOc1ccc(CNC(=O)c2sc3ncnc(N(C)C4CCCCC4)c3c2C)cc1	?	-15%
Cn1c(SCC(=O)Nc2sccc2C#N)nnc1-c1ccc(Cl)cc1	i	2%
O=C(CC1N=C2c3ccccc3N=C(SCc3ccc(Cl)cc3)N2C1=O)NC1CCCCC1 (stereo unspecified)	i	26%
COc1ccc(-c2c3c(=O)n(C)c(=O)n(C)c3c3n2-c2ccccc2NC3c2ccccc2OC)cc1 (stereo unspecified)	?	79µM*
SMILES	AID inh	UDG counterscr
CCOc1ccc(Nc2cc(C)nc3ccc(Cl)cc23)cc1	i	-2%
COc1ccc(N2CCN(C(=O)C3CCN(Cc4nc(-c5ccc(Cl)cc5)oc4C)CC3)CC2)cc1	i	-7%
CCC1CCCCN1C(=O)Cn1c(=O)n(-c2ccc(F)c(C)c2)c(=O)c2sccc21 (stereo unspecified)	i	0%
Cc1ccc(-c2cc(C(=O)OCC(=O)NC(=O)NC(C)C)c3ccccc3n2)o1	i	3%
CCc1c(C)sc(NC(=O)C(F)(F)C(F)(F)C(F)(F)F)c1C#N	i	0%
CCCCN(CCCC)CCNC(=O)c1cn(CC)c2ccc(S(=O)(=O)N3CCc4ccccc4C3)cc2c1=O	28µM*	?
CCN(CC)CCCNc1oc(-c2cccc(C)c2)nc1C#N	i	-1%
COc1ccccc1C(=O)Nc1ccc(C(=O)OCc2cc(=O)n3nc(C)sc3n2)cc1	28µM*	-10%
Oc1ccc(N=Cc2ccccc2OCc2ccccc2)cc1	14µM*	?
COc1ccc(Cl)cc1NC(=O)CSC1=Nc2ccccc2C2=NC(CC(=O)NC3CCCCC3)C(=O)N12 (stereo unspecified)	32µM*	11%
CC(=O)N1CCc2c(sc3c2c(=O)n(Cc2ccccc2)c(=O)n3Cc2ccccc2F)C1	?	-18%
CCOC(=O)c1c(C)oc2nc(C)nc(N3CCN(c4ccccc4)CC3)c12	i	1%
CCCCN(CC)CCNC(=O)c1cc2c(-c3ccc(Cl)cc3)nn(C)c2s1	89µM*	-29%
CCn1cc(C(=O)OCC(=O)Nc2cccc(C(C)=O)c2)c(=O)c2ccc(C)nc21	45µM*	-34%
O=C(CSc1nc(-c2ccco2)nc2ccccc12)N1CCCCCCC1	i	-1%
CCOc1cc(/C=C/c2nc3ccc(OC)cc3s2)ccc1O	i	-1%
Cc1cc(Nc2cccc(Cl)c2)nc2ccc(NC(=O)CC3CCCCC3)cc12	i	-5%
CCOc1ccc(-n2c(Cc3ccccc3)nnc2SCc2nc(-c3cccs3)no2)cc1	32µM*	?
Cc1cccc(N2CCN(c3ncnc4onc(C)c34)CC2C)c1 (stereo unspecified)	i	1%
Cc1cc(C)c(OCC(=O)N(Cc2ccco2)Cc2ccco2)c(C)c1	45µM*	-1%[57.5 µM]
CCn1cc2nc(SCc3ccc(F)cc3)n(CCc3ccccc3)c(=O)c2n1	35µM*	-14%
CC(C)Cn1c(/C=C/c2ccc(F)cc2)nc2ccccc21	i	14%
COc1ccc(-c2ccnc3c2c(=O)[nH]c(=O)n3Cc2ccco2)cc1OC	i	8%
CCOc1ccc(CNc2nc(NCc3ccc(OCC)cc3)n(C(=O)CC(C)C)n2)cc1	i	-3%
CC(C)NC(=O)c1ccc(NC(=O)C(F)(F)C2(F)OC(F)(F)C(F)(F)C2(F)F)cc1 (stereo unspecified)	i	1%
SMILES	AID inh	UDG counterscr
Cc1nc2nc(NC(=O)c3ccc(C(C)(C)C)cc3)[nH]n2c(=O)c1Cl	32µM*	5%
CN(C)c1ccc(C(=O)N/N=C/c2ccc(Br)s2)cc1	i	4%
Cc1ccc(Cn2ccnc2SCC(=O)Nc2ccc3c(c2)OCCO3)cc1	i	-13%
CCOc1ccc(-c2nn(-c3ccccc3)cc2C2NC(=O)NC(C)=C2C(=O)OC(C)C)cc1C (stereo unspecified)	45µM*!	?
CCCOc1ccc(-c2nn(-c3ccccc3)cc2C2NC(=O)NC(C)=C2C(=O)OC)cc1 (stereo unspecified)	?	-22%
CC1CCN(c2nc3c(S(=O)(=O)c4ccccc4)nnn3c3ccc(Cl)cc23)CC1	?	-14%
COc1ccc(-c2oc(=O)oc2-c2ccc(OC)c(OC)c2)cc1OC	i	-3%
O=C(NCCCCCO)C1CCN(c2nc(Cl)nc3nc[nH]c23)CC1	i	89µM*
COc1ccc(-c2csc(N3N=C(C)CC3c3cc(OC)c(OC)c(OC)c3)n2)cc1 (stereo unspecified)	?	89µM*
O=C(CSc1nnc(-c2ccccc2)o1)N1CCCc2ccccc21	?	-6%
C(=Nc1ccccc1)c1ccccc1OCc1ccccc1	i	-6%
CCC(C)NC(=O)c1snnc1-c1ccc(OC)cc1 (stereo unspecified)	i	4%
O=C(NNC(=S)NC(=O)c1ccc(F)cc1)c1ccc(Cl)cc1	i	10%
CCOc1ccc(S(=O)(=O)/C=C2\NCCc3cc(OC)c(OC)cc32)cc1	i	-3%
O=C(Cn1cnc2nc3c(cc2c1=O)CCCC3)N1CCN(c2cccc(C(F)(F)F)c2)CC1	i	-8%
O=C(C1=C(O)C(=O)N(c2nc3ccc(Cl)cc3s2)C1c1ccco1)c1ccco1 (stereo unspecified)	50µM*	-5%
CCn1c2ccccc2c2cc(CNCCc3c[nH]c4ccccc34)ccc21	i	-12%
CC(C)Oc1ccc(CNC(=O)C2CCCCN2S(=O)(=O)c2ccc(F)cc2)cc1 (stereo unspecified)	?	89µM*
COc1cc(/C=C(/C#N)C(=O)Nc2ccccc2C(F)(F)F)ccc1OCc1ccc(F)cc1	i	2%
